Results on 60 compounds are retold here after PubChem BioAssay AID463173 (ICCB-Longwood Screening Facility, Harvard Medical School, 2010).

Hit rate of the full screen: of about 52,000 compounds, about 4,300 (8.3%) were called active. For the sample, actives were picked, then their nearest neighbours and some compounds at random. A number with no mark means an inactive call. Rule as the data show it: active = survival mostly below about 52% (no sharp cut-off); inactive = mostly above about 56%.

The experiment concerns DeltatarO mutant. The experiment can be described thus: growth inhibition of S. aureus wild type versus tarO mutant, primary screen, teichoic acid synthesis inhibitors, RN4220, OD600 (AID 463173). Particulars: OD600, 18 h, active compounds read low, screened at 18.75 µg/mL (by protocol).
Regarding `CSc1ncc(Cl)c(C(=O)NCc2ccc(C)cc2)n1`, the survival was 84%.
With `COc1ccccc1/C=C/c1nc(C#N)c(N2CCCCC2)o1`, the survival was 75%.
As for `COc1ccccc1CNC(=O)COCc1cc(-c2ccc3c(c2)OCO3)on1`, the survival was 25% (active).
Turning to `CCOc1ccc(CCNC(=O)c2csc3c2CCCCC3)cc1`, the survival was 73%.
Consider `CCN(CCCNC(=O)c1cc2c(=O)[nH]c3ccc(C)cc3c2s1)c1ccc(C)cc1`, for which the survival was 68%.
Turning to `CCc1ccccc1NC(=O)C1=C(C)C(=O)OC12CCCCCC2`, the survival is 58%.
As to `COC(=O)c1cc2sc(Cl)cc2n1CC(=O)Nc1cc(OC)cc(OC)c1`, the survival is 84%.
Turning to `O=C(CSc1nc(-c2ccc(F)cc2)[nH]c1-c1ccccc1)Nc1ccccc1`, the survival is 67%.
For `Cc1noc(C)c1S(=O)(=O)Nc1ccc(C(=O)Nc2ccc(C(C)C)cc2)cc1`, the survival is 52% (active).
On to `COc1cccc(N2CCN(C(=O)C3CCCN(S(=O)(=O)c4ccc(Br)s4)C3)CC2)c1` (stereo not given), for which the survival was 76%.
The result for `CCOCCCn1c(SCC(=O)Nc2ccc(OC)cc2OC)nc2ccccc2c1=O` reads 89%; that for `Cc1ccc(S(=O)(=O)N2CCc3cc(C(=O)Nc4ccc(C(F)(F)F)cc4)ccc32)cc1`, 63%; that for `O=C(CSc1nc2c([nH]c3ccccc32)c(=O)n1-c1ccccc1)Nc1cccc(C(F)(F)F)c1`, -4% (active).
Consider `CC1(c2ccccc2)OC(=O)C(C#N)C12CCCCC2` (stereo not given), for which the survival is 103%.
For `Cc1cccc(C(=O)N(Cc2ccco2)Cc2ccccc2F)c1`, the survival is 102%.
For `CCOC(=O)c1ccc(-c2ccc(/C=C(\C#N)c3nc4ccc(C)cc4[nH]3)o2)cc1`, the survival is 32% (active).
Regarding `COc1ccc(C2CC(=O)c3cc(-c4nc(-c5ccc(C)cc5)cs4)c(=O)[nH]c3C2)cc1` (stereo not given), the survival was 76%.
With `Cc1cc(C)c2oc(-c3cc(NC(=O)Cc4ccccc4)ccc3Cl)nc2c1` the figure was 31% (active); with `CCCC(=O)Nc1cccc(-c2nc3cc(C)c(C)cc3o2)c1C`, 57%.
Consider `CC(C)Oc1ccc(CNC(=O)c2cccc(NC(=O)N3CCSc4ncccc43)c2)cc1`, for which the survival is 88%.
The result for `Cc1ccc(-n2ncc(C(=O)NCCN3CCN(C)CC3)c2C2CCN(C(=O)OC(C)(C)C)CC2)c(C)c1` reads 92%.
Turning to `Cc1ccccc1NC(=O)CSC1=Nc2ccccc2C2=NC(Cc3ccccc3)C(=O)N12` (stereo not given), the survival was 84%.
Consider `Cc1ccc(C(CC(=O)NCC2(c3ccccc3)CCCC2)c2ccccc2)c(O)c1` (stereo not given), for which the survival is 101%.
As to `Cc1cccc(NC(=O)CCn2cnnn2)c1`, the survival is 79%.
With `CCOc1ccc(Nc2nc(C)c(NC(=O)c3cccc(OC)c3)c(Nc3ccc(OCC)cc3)n2)cc1` the figure was 112%; with `CCc1ccc(CNC(=O)c2cc(-c3ccc(Cl)s3)nc3ccccc23)cc1`, 83%.
Regarding `C=C(C)Cn1c(SCC(=O)c2ccccc2)nc2sc3c(c2c1=O)CCCC3`, the survival is 69%.
Consider `COCc1oc2ccc(NS(=O)(=O)c3ccc(C)cc3)cc2c1C(=O)OC`, for which the survival was 60%.
For the compound `CC(=O)N1CCN(c2ccccc2N)CC1`, the survival is 93%.
For the compound `Cc1ccc(CNC(=O)c2c(-c3ccccc3F)noc2C)o1`, the survival is 89%.
As for `COc1cccc(CNC(=O)CSc2nc(=O)[nH]c3c2CCCC3)c1`, the survival was 85%.
Consider `Cc1ccc(C)c(Cn2c(=O)n(-c3ccccc3)c(=O)c3c4c(sc32)CCCC4)c1`, for which the survival was 120%.
Turning to `COc1ccc(Br)cc1CNC(=O)CCCn1c(=O)c2cccn2c2ccccc21`, the survival was 39% (active).
The result for `Cc1cccc(NC(=O)Cn2c(=O)oc3cc(S(=O)(=O)NC4CCCC4)ccc32)c1` reads 82%.
Consider `CC(C)(C)C(=O)NCC(c1ccc2c(c1)OCO2)N1CCOCC1` (stereo not given), for which the survival is 0% (active).
Turning to `COCCn1c(SCC(=O)c2c[nH]c3ccccc23)nc2cc(C(=O)NC(C)C)ccc2c1=O`, the survival is 55%.
Take `CCC(C)[C@@H](C(=O)Nc1ccc(C)cc1)N1Cc2ccccc2C1=O` (stereo not given in full): the survival is 74%.
In the case of `COc1cccc(CNC(=O)c2c(O)nc3ccccn3c2=O)c1`, the survival is 43% (active).
With `CCOC(=O)C1CCN(c2c(C(=O)c3ccc(C)cc3)cnc3ccc(F)cc23)CC1` the figure was 2% (active); with `Cc1cc(SCC(=O)NCc2ccccc2Cl)nc(=O)[nH]1`, 96%.
As to `COC(=O)Cn1c(C2CC(=O)N(c3c(C)cccc3C)C2)nc2ccccc21` (stereo not given), the survival was 58%.
With `Nc1ccc2nc(C(F)(F)F)[nH]c2c1` the figure was 95%; with `Cc1ccc(S(=O)(=O)Nc2ccc3nc(-c4cccc(Cl)c4)oc3c2)cc1`, 28% (active); with `COc1ccccc1-c1ccnc2[nH]n(-c3ccccc3)c(=O)c12`, 64%.
Take `COc1cc(C(=O)NCc2ccc3c(c2)CCN3C(=O)c2ccncc2)cc(OC)c1OC`: the survival was 101%.
The result for `CSc1ccc(CCNC(=O)C(C)n2nc(C)c3c(C)n(-c4ccccc4)nc3c2=O)cc1` (stereo not given) reads 46% (active); that for `Cc1cc(C)cc(Nc2ncnc3sc4c(c23)CCCC4)c1`, 0% (active); that for `CC(=O)c1ccc(NC(=O)Cn2c(=O)nc(-c3ccccc3)c3cc(Cl)ccc32)cc1`, 115%.
On to `Cc1cc(C)c(S(=O)(=O)NCCc2cc3cc(C)c(C)cc3[nH]c2=O)c(C)c1`, for which the survival was 63%.
For `O=C(CN1CCCC1)N1N=C(c2cccs2)CC1c1cccs1` (stereo not given), the survival is 86%.
Take `CCOc1ccccc1-c1nc(-c2ccc(-c3ccccc3)nc2OCC)no1`: the survival is 4% (active).
`COc1ccc(S(=O)(=O)N(CCc2ccccc2)CC(N)=O)cc1`: the survival is 88%.
`CC(=O)N1c2ccccc2N(C)C(=O)C1(C)C`: the survival is 88%.
With `CC1CCN(CC(=O)N2CCCc3c2c(=O)oc2ccc(OCc4ccccc4)cc32)CC1`, the survival was 98%.
With `Cc1ccccc1Cn1cnc2ccccc21` the figure was 77%.
Consider `CC(=O)c1cccc(NC(=O)CN2C=NS(=O)(=O)c3ccc(C)cc32)c1`, for which the survival is 89%.
The result for `COc1cc(Cl)c(NC(=O)CCS(=O)(=O)c2ccc3c(c2)NC(=O)CO3)c(OC)c1` reads 90%; that for `Cc1ccccc1C1C(C#N)=C(N)NC(S)=C1C#N` (stereo not given), 93%; that for `COc1cccc(CNC(=O)c2nn(C)c3c2CSc2ccccc2-3)c1`, 75%.
Take `Cc1ccc(Cn2c(CCNC(=O)C(C)C)nc3ccccc32)cc1`: the survival is 78%.
